Sfp PPTase inh = Sfp phosphopantetheinyl transferase inhibition | AID 1490 | Biochemical Sfp PPTase activity, qHTS | Potency, µM, for inactives: largest response in the series, negative = inhibition, actives largely listed as inhibitors | Q9F4F7 | hit rate 3.5% among 310,000;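 also: the enzyme is Sfp with the accession as filed and its product quenches rhodamine fluorescence; 0% = enzyme reaction without inhibitor and -100% = no enzyme wells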
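Sfp 15 nM + cpd, 15 min RT; start w/ rhodamine-CoA 5 uM, BHQ-2-YbbR 12.5 uM (final); 50 mM Hepes pH 7.6, 10 mM MgCl2, 0.01% NP-40, 0.01% BSA; read 525/598 nm at 0 and 30 min.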
BAZ2B block = BAZ2B (human) inhibition; Potency, µM (doses to about 114 µM), inactives show top-dose activity change, negative = inhibition, hits mostly inhibitors; hit rate 4.4% among 360,000; AID 504333; AlphaScreen BAZ2B-H3K14Ac peptide displacement; also: % is scaled to controls: 0 for no effect and ±100 for the full control effect; nearly all actives have a fitted effect of over 60% in size
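BAZ2B (50 nM) with biotin-H3(5-23)K14Ac peptide (50 nM) in PBS pH 7.4, 0.01% Tween-20, preformed 30 min, then compound 30 min at room temperature; top concentration 110uM. AlphaScreen streptavidin donor/nickel chelate acceptor beads (10 ug/mL final), 20 min dark, signal read.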
G9a inh = G9a (human) methyltransferase inhibition | Q96KQ7 | G9a H3K9 monomethylation, AlphaScreen, 2 h | Potency, µM (series often up to 102 µM), inactives show at the top dose activity, negative = inhibition, usual class: inhibitors | hit rate 8.8% among 350,000 | AID 504332; also: % is scaled to controls: 0 for no effect and ±100 for the full control effect; nearly all actives have a fitted effect of over 75% in size
Target sequence (Q96KQ7 913-1193 limits assumed): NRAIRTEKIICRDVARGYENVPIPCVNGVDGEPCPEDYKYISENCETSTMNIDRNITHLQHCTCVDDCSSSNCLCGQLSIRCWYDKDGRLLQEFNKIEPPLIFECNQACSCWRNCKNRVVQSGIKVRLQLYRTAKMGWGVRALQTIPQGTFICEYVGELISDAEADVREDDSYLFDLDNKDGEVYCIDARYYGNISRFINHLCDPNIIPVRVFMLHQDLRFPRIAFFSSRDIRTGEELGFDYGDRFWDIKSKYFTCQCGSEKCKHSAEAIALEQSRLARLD
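Compounds were preincubated with 20 nM G9a for 15 min, after which biotinylated H3K9 peptide (500 nM) and SAM (20 uM) started a 2 h room-temperature reaction. Monomethylated product was quantified by antibody-based AlphaScreen chemiluminescence.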
HP1b binding inh = inhibitors of HP1-beta chromodomain binding to methylated histone tails; P83916; AlphaScreen HP1-beta / biotin-H3K9me3 peptide binding; Potency, µM (series often up to 114 µM), without a hit: top-dose activity change, negative = inhibition, most hits filed as inhibitors; hit rate 0.56% among 390,000; also: nearly all actives have a fitted effect of over 70% in size
Target sequence (P83916 whole entry, looked up): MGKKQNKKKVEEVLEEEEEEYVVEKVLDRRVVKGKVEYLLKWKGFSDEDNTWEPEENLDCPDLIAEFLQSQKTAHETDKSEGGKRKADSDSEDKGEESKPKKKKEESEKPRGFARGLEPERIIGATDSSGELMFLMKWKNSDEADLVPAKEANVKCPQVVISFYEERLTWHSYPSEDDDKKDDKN
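AlphaScreen: HP1-beta (50 nM) preformed 30 min with biotin-H3(1-18)K9me3 peptide (50 nM) in PBS pH 7.4, 0.01% Tween-20. Compound added for 30 min at RT, then streptavidin donor/nickel chelate acceptor beads (10 ug/mL) for 30 min.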
ALOX12 inh = ALOX12 (human) lipoxygenase inhibition; Potency, µM (top dose mostly 108 µM), without a hit: top-dose activity change, negative = inhibition, most hits filed as inhibitors; hit rate 1.1% among 580,000; purified 12hLO, xylenol orange hydroperoxide absorbance; also: % is scaled to controls: 0 for no effect and ±100 for the full control effect
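Purified human 12hLO at 150 nM in 25 mM Hepes, 0.01% Triton X-100, pH 7.0, preincubated 15 min at room temperature with compound. Reaction started with 40 uM arachidonic acid, 30 min at room temperature. Hydroperoxide measured by Fe-xylenol orange, 573/405 nm absorbance ratio.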
JMJD2A Tudor = JMJD2A Tudor domain (human) inhibition. O75164. AlphaScreen JMJD2A-Tudor / H3K4me3 peptide binding. Potency, µM (highest dose often 114 µM), for the others: at the top dose activity change, negative = inhibition, most hits filed as inhibitors. hit rate 4.4% among 390,000; also: % is scaled to controls: 0 for no effect and ±100 for the full control effect; nearly all actives have a fitted effect of over 50% in size
* marks the source's active call; other numbers are inactive results; ? = inconclusive; . = no result given; [ ] = another dose, or the depositor's remark. Most compounds without a hit are left out; they make up all but 8.7% or so of the library. Calls follow the shape of the dose curve; as a rule, active = well fitted curve in the direction sought with a large enough effect; inconclusive = small, poorly fitted or top-dose-only effect, or another doubt; inactive = no such curve, though single readings can be large; an effect the other way counts as inactive or inconclusive. Potency is read from the fitted curve at half-maximal effect.

SMILES	Sfp PPTase inh	BAZ2B block	G9a inh	HP1b binding inh	ALOX12 inh	JMJD2A Tudor
CCOC(=O)c1cnc(Nc2ccccc2C)c2ccccc12	.	.	.	.	21%	.
O=C(/C=C/c1ccc2c(c1)OCCCO2)c1ccccc1OCc1ccccc1	.	.	.	.	8%	.
COC(=O)c1c(C)[nH]c(-c2csc(N)n2)c1C	45µM*	.	?	-3%	?	-25%
COc1ccc(CCNC(=O)c2ccc3nc(-c4ccco4)c(-c4ccco4)nc3c2)cc1OC	10µM*	50µM*	?	?	.	?
Nc1ccccc1Nc1c(F)c(F)nc(F)c1Cl	6%	?	13µM*	13%	-1%	-33%
Cc1ccccc1-c1nccn2c(C3CN(Cc4ccc(O)cc4)C3)ncc12	.	.	.	.	90%[176 µM]	.
Cc1nnc(NC(=O)C2CCN(C(=O)c3ccco3)CC2)s1	1%	4%	?	-13%	2%	-4%
COc1cccc(OCCCCCN2CCOCC2)c1	2%	-3%	-100%	10%	-20%	-14%
CC(C(=O)Nc1cc(Cl)cc(Cl)c1)N1CCN(c2ccc(O)cc2)CC1 (configuration not stated)	.	.	.	.	20µM*	.
Cc1cc(O)c(C(C)C)cc1N=Cc1cc([N+](=O)[O-])ccc1O	14µM*	-11%	.	15%	?	-21%
COCCCNC(=O)c1nc(Cc2c[nH]c3ccccc23)no1	.	.	.	.	8%	.
NC(=O)c1oc2ccccc2c1NC(=O)C1CC(=O)N(c2ccccc2)C1 (configuration not stated)	.	0%	45µM*	29%	-27%	-12%
C=C(C)CC1Nc2ccccc2NC1CC(=C)C (configuration not stated)	?	50µM*	?	-39%	28µM*	79µM*
CCN1C(=O)/C(=c2\sc3nc(=O)c(Cc4ccccc4)nn3c2=O)c2ccccc21	25µM*	?	25µM*	-31%	0%	?
Cc1cc(C)n(CC(=O)N2CCC(c3nc(CCOCC4CCCC4)no3)C2)n1 (configuration not stated)	.	.	.	.	12%	.
O=C(NC[C@H]1O[C@@H](CO)[C@@H](O)[C@H]1N1CCN(c2ccccn2)CC1)c1ccccc1	.	.	.	.	2%	.
c1ccc(CCC2CCNCC2)cc1	.	.	.	.	20%	.
CCOC(=O)C1=C(C)Nc2nc(SCc3cccc(C)c3)nn2C1c1cccs1 (configuration not stated)	.	.	.	.	23%	.
CSc1ccccc1NC(=O)Cn1nc([N+](=O)[O-])cc1C	56µM*	-2%	28µM*	33%	-12%	-22%
O=C(CCNC(=O)C1CCCC1)NCCc1ccccc1	.	.	.	.	26%	.
COc1ccc(S(=O)(=O)Oc2cccc(/C=N/N=C3/NC(=O)C(CC(=O)O)S3)c2)cc1 (configuration not stated)	-18%	?	.	45%	10%	12%
COC(=O)C1=C(C)N(c2ccc(Cl)cc2)/C(=C/c2cccs2)C1=O	6%	-3%	5%[59 µM]	27%	1%	-5%
CS(=O)(=O)N1CC[C@H](C(=O)NNC(=O)Cc2ccccc2)C1	.	.	.	.	33%[176 µM]	.
Clc1ccc(Cn2cnc3ccccc32)cc1	13%	-3%	7%[12.7 µM]	27%	9%	-16%
NC(=O)C1CCN(c2nc(-c3cccs3)nc3ccccc23)CC1	.	.	.	.	49%	.
SMILES	Sfp PPTase inh	BAZ2B block	G9a inh	HP1b binding inh	ALOX12 inh	JMJD2A Tudor
CCOc1cc(CN2CCCCCC2)ccc1OC	-7%	?	.	-14%	?	2.2µM*
COc1ccc(CCn2c(C)cc(C(=O)COC(=O)c3cnc(C)cn3)c2C)cc1	.	?	50µM*	35%	-2%	-31%
COc1cc(NC(=O)c2csc(N)n2)cc(C(=O)Nc2cccc(C(F)(F)F)c2)c1	-17%	-8%	-8%[12.7 µM]	56%	24%	0%
CC(=O)c1c(N2CCN(Cc3ccccc3)CC2)[nH]c(-c2ccccc2)nc1=S	11%	?	71µM*	14%	40µM*	?
O=C(CN1CCCCC1)NN(Cc1ccccc1)c1ccccc1	-10%	50µM*	16µM*	?	14µM*	-2%[11.4 µM]
S=c1[nH]nc(-c2ccc(Cl)cc2)n1/N=C/C=C/c1ccco1	56µM*	?	.	?	14µM*	56µM*
O=C(Nc1nc2c(F)cc(F)cc2s1)C1CCN(C(=O)c2ccc(F)cc2)CC1	.	8%	45µM*	2%	?	-15%
NC(=O)CCCCC(=O)OCCCc1cccs1	18%	?	-6%[59 µM]	4%	-6%	89µM*
CC1CCc2c(sc3ncnc(NCCN4CCOCC4)c23)C1 (configuration not stated)	-11%	-2%	-1%[12.7 µM]	31%	16%[57.4 µM]	-19%
CS(=O)(=O)c1cc([N+](=O)[O-])c(Sc2nc3ccccc3[nH]2)c([N+](=O)[O-])c1	13µM*	-29%	?	?	?	?
CCOC(=O)c1[nH]c(=O)[nH]c1COC(=O)c1cc2ccccc2o1	19%	-38%	7.9µM*	?	0%	?
CCOc1ccc(CCN2C(=O)C(=O)N([C@H](CCCN(C)Cc3ccccc3)CNCc3ccccc3)C[C@@H]2C(C)C)cc1	-3%	?	-21%[59 µM]	.	.	.
CCOc1ccc(CCNC(=O)Cn2ccn3nc(-c4ccccc4)c(CO)c3c2=O)cc1OCC	.	.	.	.	-25%	.
COC(=O)CNC(=O)c1ccc(NS(=O)(=O)c2cc([N+](=O)[O-])ccc2Cl)cc1	-24%	16%	56µM*	11%	-14%	-15%
CCn1c(CO)nnc1C1CC(NC(=O)c2nnc3nc(C)ccn23)C1 (configuration not stated)	.	.	.	.	-1%	.
Cc1cccc(N/N=C/c2ccc(O)c(O)c2O)c1	3.5µM*	50µM*	1.1µM*	?	420%	45µM*
CC1C(=O)N2CCCc3cc(NC(=O)C(=O)NCCc4ccccc4)cc1c32 (configuration not stated)	.	-29%	0%[0.501 µM]	15%	8%	-18%
CCCc1cc(C(=O)OC)c(NC(=O)CC2Sc3ccc(C(F)(F)F)cc3NC2=O)s1 (configuration not stated)	.	.	.	.	-18%	.
c1ccc2nc3c(nc2c1)CCc1nonc1-3	5%	3%	16%[59 µM]	23%	-11%	-8%
Cc1nc(N2CCN(c3ccccc3O)CC2)c2c(-c3ccccc3)csc2n1	-8%	40µM*	?	?	4%	?
O=C(/C=C/c1ccco1)NC(=S)Nc1ccc(O)c(-c2nc3ccccc3s2)c1	-19%	-4%	40µM*	-1%	?	?
CN(Cc1ccc(C#N)cc1)Cc1ccco1	.	.	.	.	-4%	.
Cn1cc(-c2cccc(CCOc3cnc4c(ccn4CC(=O)O)c3)c2)cn1	.	.	.	.	-7%[176 µM]	.
O=[N+]([O-])c1cc(C(F)(F)F)ccc1NCCc1c[nH]c2ccccc12	20%	11µM*	?	?	-11%	22µM*
CCN1CCN(CC(=O)Nc2ccc(N(C)C)cc2)CC1	13%	?	?	-4%	?	7.1µM*
